According to PubChem BioAssay AID1857 (The Scripps Research Institute Molecular Screening Center, 2009):
The campaign covered roughly 1,300 compounds. About 290 (22%) were called active.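 How the source made its calls: active means inhibition above the mean of all tested compounds plus 3 SD (cut at about 19% in these data); inactive means the rest.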 The sample as a whole holds a higher share of actives than the screen did.

System: VIM-2 metallo-beta-lactamase (Pseudomonas aeruginosa)
Experiment: VIM-2 inhibitors in FRET format, confirmation, artefact control for selective VIM-2 inhibitor project, biochemical, epi-absorbance artifact exclusion (AID 1857);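 further: 0% = VIM-2 plus DMSO and 100% = no enzyme wells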
Settings: purified VIM-2, CCF2 FRET substrate hydrolysis; at 5.6 µM; stronger effect = higher value

Compound	inhibition
Cc1cc(=O)oc2c(C)c(OCC(=O)N3CCN(Cc4ccc5c(c4)OCO5)CC3)ccc12	-0.88% (inactive)
Cc1cc(OCc2cc(C(=O)O)oc2C)c2c3c(c(=O)oc2c1)CCCC3	80.6% (active)
